Source: PubChem BioAssay AID1159580 (chemical genetic matrix, 2015)
Values joined by “and” are separate entries in the source; they are usually repeats but may differ in a detail not shown here. Identical values can stand only once. Screen size: about 5,500 compounds; about 2,000 (36%) were called active. Another 18% or so got no clear call; they are omitted. Rule as the data show it: active = normalized growth mostly below about 0.91 (no sharp cut-off); inconclusive = no clear call, values can overlap the other calls; inactive = mostly above about 0.92. Some of the results follow.

Experiment: chemical genetic growth profiling, strain panel (AID 1159580);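 also: tested at 20 µM; growth read once vehicle control cultures reached saturation at 30 °C; 1 = growth at the plate median or of vehicle wells; lower values mean less growth of the strain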
Settings: S. cerevisiae deletion strains, growth OD

Measured: normalized growth

C[C@@H]1CC[C@H]2[C@@H](C)C(O)O[C@@H]3O[C@@]4(C)CC[C@@H]1[C@]32OO4 (some centres not stated)
active: locus YAL013W, strain DEP1, stronger effect = lower value 0.528 | locus YAL021C, strain ccr4, stronger effect = lower value 0.507 | locus YAL026C, strain drs2, stronger effect = lower value 0.358 | locus YAL030W, strain snc1, stronger effect = lower value 0.319 | locus YBL061C, strain skt5, stronger effect = lower value 0.337 | locus YBR009C, strain hhf1, stronger effect = lower value 0.215 | locus YBR023C, strain chs3, stronger effect = lower value 0.331 | locus YBR171W, strain sec66, stronger effect = lower value 0.608 | locus YBR229C, strain ROT2, stronger effect = lower value 0.7 | locus YBR231C, strain swc5, stronger effect = lower value 0.253 | locus YBR279W, strain paf1, stronger effect = lower value 0.276 | locus YCL011C, strain gbp2, stronger effect = lower value 0.231 | locus YCL016C, strain dcc1, stronger effect = lower value 0.275 | locus YCL029C, strain bik1, stronger effect = lower value 0.325 | locus YCL061C, strain MRC1, stronger effect = lower value 0.312 | locus YCL069W, strain vba3, stronger effect = lower value 0.315 | locus YCR088W, strain abp1, stronger effect = lower value 0.321 | locus YDL005C, strain med2, stronger effect = lower value 0.448 | locus YDL035C, strain GPR1, stronger effect = lower value 0.295 | locus YDL040C, strain nat1, stronger effect = lower value 0.408 | locus YDL074C, strain BRE1, stronger effect = lower value 0.556 | locus YDL101C, strain DUN1, stronger effect = lower value 0.325 | locus YDL134C, strain PPH21, stronger effect = lower value 0.314 | locus YDL185W, strain tfp1, stronger effect = lower value 0.139 | locus YDL192W, strain arf1, stronger effect = lower value 0.547 | locus YDR001C, strain nth1, stronger effect = lower value 0.377 | locus YDR069C, strain doa4, stronger effect = lower value 0.386 | locus YDR101C, strain arx1, stronger effect = lower value 0.459 | locus YDR137W, strain rgp1, stronger effect = lower value 0.348 | locus YDR150W, strain NUM1, stronger effect = lower value 0.262 | locus YDR159W, strain sac3, stronger effect = lower value 0.471 | locus YDR162C, strain NBP2, stronger effect = lower value 0.356 | locus YDR195W, strain ref2 0.54 | locus YDR297W, strain sur2, stronger effect = lower value 0.384 | locus YDR318W, strain mcm21, stronger effect = lower value 0.258 | locus YDR334W, strain swr1, stronger effect = lower value 0.276 | locus YDR335W, strain msn5, stronger effect = lower value 0.492 | locus YDR388W, stronger effect = lower value 0.316 | locus YDR392W, strain spt3, stronger effect = lower value 0.133 | locus YDR502C, strain sam2, stronger effect = lower value 0.415 | locus YEL003W, strain gim4, stronger effect = lower value 0.237 | locus YEL037C, strain rad23, stronger effect = lower value 0.407 | locus YEL061C, strain CIN8 (second series), stronger effect = lower value 0.295 | locus YEL061C, strain CIN8, stronger effect = lower value 0.302 | locus YER015W, strain faa2, stronger effect = lower value 0.179 | locus YER016W, strain bim1, stronger effect = lower value 0.235 | locus YER110C, stronger effect = lower value 0.275 | locus YER111C, strain swi4, stronger effect = lower value 0.5 | locus YER155C, strain BEM2 (second series), stronger effect = lower value 0.568 | locus YER155C, strain BEM2, stronger effect = lower value 0.345 | locus YER167W, strain BCK2, stronger effect = lower value 0.198 | locus YFR010W, strain ubp6, stronger effect = lower value 0.391 | locus YGL078C, strain dbp3, stronger effect = lower value 0.477 | locus YGL086W, strain mad1, stronger effect = lower value 0.279 | locus YGL167C, strain pmr1, stronger effect = lower value 0.781 | locus YGL173C, strain kem1, stronger effect = lower value 0.729 | locus YGL227W, strain vid30, stronger effect = lower value 0.254 | locus YGL240W, strain doc1, stronger effect = lower value 0.23 | locus YGL248W, strain PDE1, stronger effect = lower value 0.282 | locus YGL253W, strain hxk2, stronger effect = lower value 0.251 | locus YGR078C, strain PAC10, stronger effect = lower value 0.527 | locus YGR135W, strain pre9, stronger effect = lower value 0.653 | locus YGR229C, strain SMI1, stronger effect = lower value 0.286 | locus YGR252W, strain gcn5, stronger effect = lower value 0.665 | locus YHR013C, strain ard1, stronger effect = lower value 0.234 | locus YHR027C, strain rpn1, stronger effect = lower value 0.221 | locus YHR030C, strain SLT2, stronger effect = lower value 0.252 and 0.332 | locus YHR079C, strain IRE1 (second series), stronger effect = lower value 0.359 | locus YHR079C, strain IRE1, stronger effect = lower value 0.3 | locus YHR094C, strain hxt1, stronger effect = lower value 0.388 | locus YHR129C, strain ARP1, stronger effect = lower value 0.331 | locus YHR142W, strain chs7, stronger effect = lower value 0.284 | locus YHR200W, strain rpn10, stronger effect = lower value 0.562 | locus YIL066C, strain RNR3, stronger effect = lower value 0.229 | locus YIL073C, strain SPO22, stronger effect = lower value 0.308 | locus YIL125W, strain kgd1, stronger effect = lower value 0.411 | locus YIR030C, strain dcg1, stronger effect = lower value 0.381 | locus YJL092W, strain hpr5, stronger effect = lower value 0.346 | locus YJL095W, strain BCK1 (second series), stronger effect = lower value 0.267 | locus YJL095W, strain BCK1, stronger effect = lower value 0.298 and 0.302 | locus YJL115W, strain asf1, stronger effect = lower value 0.443 | locus YJL129C, strain trk1, stronger effect = lower value 0.538 | locus YJL134W, strain LCB3, stronger effect = lower value 0.589 | locus YJL154C, strain vps35, stronger effect = lower value 0.42 | locus YJL164C, strain tpk1, stronger effect = lower value 0.248 | locus YJL166W, strain qcr8, stronger effect = lower value 0.167 | locus YJL168C, strain set2, stronger effect = lower value 0.422 | locus YJL187C, strain SWE1 (second series), stronger effect = lower value 0.392 | locus YJL187C, strain SWE1, stronger effect = lower value 0.299 | locus YJR043C, strain POL32, stronger effect = lower value 0.369 | locus YJR066W, strain TOR1, stronger effect = lower value 0.319
inactive: locus YBR021W, strain FUR4, stronger effect = lower value 0.857
